What is called AC50 is the midpoint of the concentration-response curve, whichever way the signal moves.

SMILES strings stand for the structures. Structures can show the parent of a compound that is named as a salt. Bounds are passed on as bounds.

The subject of this test is thyroid hormone receptor (endogenous TRα and TRβ). On the set-up: species or system GH3-TRE-Luc (rat pituitary); GH3-TRE-Luc luciferase reporter, antagonist mode against 1 nM T3, loss of signal, qHTS. The following applies: read-out: Average AC50 (uM) GH3-TRE-Antag, antagonist mode, 1 nM T3, no GH3 cytotoxicity hit.
`CCCC1C(CC)=CC(CC)=CN1c1ccccc1` (centres unmarked) [3,5-Diethyl-1-phenyl-2-propyl-1,2-dihydropyridine]: the concentration at half-maximal activity (AC50) amounted to 53.9 µM.
The result for `CC/C=C\C/C=C\C/C=C\CCCCCCCC(=O)OCC` [Ethyl linolenate] reads 65.3 µM.
The result for `Cc1c(Cl)cccc1Nc1ccccc1C(=O)O` [Tolfenamic acid] reads 12.5 µM.
For the molecule `Cc1cc(C)c(/C=C2\C(=O)Nc3ccccc32)[nH]1` [SU-5416], the AC50 is 18.1 µM.
With `O=C(CCC1CCN(Cc2ccccc2)CC1)c1ccc2c(c1)NCCCC2` [Zanapezil fumerate], the AC50 stood at 12.4 µM.
In the case of `NNc1ccc(C(=O)O)cc1` [4-Hydrazinobenzoic acid hydrochloride] it was 84.8 µM; in that of `C=C(C#N)C(=O)OCC` [Ethyl cyanoacrylate], above 90 µM.
Take `O=C(Nc1ccccc1-c1ccc(Cl)cc1)c1cccnc1Cl` [Boscalid]: the AC50 is above 100 µM.
Consider `c1ccc2c(c1)ccc1ncccc12` [Benzo(f)quinoline], for which the AC50 was above 90 µM.
On to `CCN(Cc1cccc(S(=O)(=O)O)c1)c1ccc(C(=C2C=CC(=[N+](CC)Cc3cccc(S(=O)(=O)[O-])c3)C=C2)c2ccccc2)cc1` [FD&C Green No. 1], for which the AC50 came to 66.2 µM.
The result for `Oc1cc(Cl)cc(Cl)c1Cl` [2,3,5-Trichlorophenol] reads 57 µM; that for `C=CCNC1=C2C[C@@H](C)C[C@H](OC)[C@H](O)[C@@H](C)/C=C(\C)[C@H](OC(N)=O)[C@@H](OC)/C=C\C=C(/C)C(=O)NC(=CC1=O)C2=O` [Tanespimycin], 0.306 µM; that for `CCCCC(CC)COC(=O)c1ccccc1C(=O)O` (centres unmarked) [MEHP], 70.2 µM.
As for `C(COCC1CO1)OCC1CO1` (centres unmarked) [Ethylene glycol diglycidyl ether], the AC50 was 38 µM.
